# Measurements reported in PubChem BioAssay AID1220 (Sanford-Burnham Center for Chemical Genomics, 2008).
# Hit rate of the full screen: of about 190,000 compounds, about 1,300 (0.68%) were called active. The sample as a whole holds a higher share of actives than the screen did. Unmarked numbers belong to inactive results. Cut-off read from the data, not from the text of the source: active = inhibition above about 50%; inactive = the rest.
# Target: Mannose-6-phosphate isomerase (Homo sapiens) (UniProt P34949)
# Sequence (P34949 whole entry, looked up): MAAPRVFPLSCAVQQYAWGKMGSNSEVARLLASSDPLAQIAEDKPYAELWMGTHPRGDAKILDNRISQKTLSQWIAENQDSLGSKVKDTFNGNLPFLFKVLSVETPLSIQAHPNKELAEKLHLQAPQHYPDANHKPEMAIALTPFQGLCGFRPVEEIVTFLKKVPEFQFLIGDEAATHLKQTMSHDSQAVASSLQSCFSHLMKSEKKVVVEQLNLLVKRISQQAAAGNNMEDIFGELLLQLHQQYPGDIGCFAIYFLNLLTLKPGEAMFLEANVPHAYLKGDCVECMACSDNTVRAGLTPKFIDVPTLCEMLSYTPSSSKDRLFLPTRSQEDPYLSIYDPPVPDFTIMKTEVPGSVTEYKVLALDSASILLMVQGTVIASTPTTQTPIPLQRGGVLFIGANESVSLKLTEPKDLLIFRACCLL
# Experiment: MPI inhibition at elevated mannose 6-phosphate – biochemical, fluorescence intensity, high mannose 6-phosphate, primary screen (AID 1220)
# Conditions: recombinant PMI enzyme, coupled fluorescence intensity; at 20 µM; stronger effect = higher value
row,SMILES,inhibition
1,CCOC(=O)N1CCC(NC(=O)c2ccc3c(c2)N(Cc2ccccc2)CCS3)CC1,13.2%
2,COc1cc(NC(=S)NCCC(c2ccccc2)c2ccccc2)c(OC)cc1Cl,17.2%
3,Cc1cccc(N2CCN(C(=S)Nc3ccc4nc(N5CCOCC5)cc(C)c4c3)CC2C)c1 (centres undefined),51.9% (active)
4,CCOC(=O)N1CCC(NS(=O)(=O)c2ccc3c(c2)CCN3C(C)=O)CC1,2.5%
5,CCOC(=O)c1c(C)c(C(=O)NCc2cccnc2)c(C)n1C,-0.6%
6,Cc1ccc(Nc2nc(Nc3ccc(C)cc3)nc(SC3=NCCS3)n2)cc1,8.1%
7,Cc1ccc(-n2c(-c3ccncc3)n[nH]c2=S)c(C)c1,3.7%
8,CCN(CC)CCCNC1=C(Cl)C(=O)c2ccccc2C1=O,58.1% (active)
9,COc1cc(C2C3C(=O)N(Cc4ccccc4)C(=O)C3ON2c2ccccc2)cc(OC)c1O (centres undefined),54.2% (active)
10,CC(=O)c1ccc(NC(=S)N2CCN(c3cccc(Cl)c3)CC2)cc1,-8.9%
11,COc1ccccc1NC(=O)/C(C#N)=C/c1cc([N+](=O)[O-])ccc1N1CCCC1,-6.4%
12,Cc1nc2cc3nc(C(F)(F)F)[nH]c3cc2[nH]1,52.2% (active)
13,O=C(c1ccccc1)c1c2c(cc3sc4ccccc4[n+]13)-c1cccc3cccc-2c13,51.7% (active)
14,O=[N+]([O-])c1ccccc1S(=O)(=O)N1CCN(Cc2ccc3c(c2)OCO3)CC1,-3.6%
15,O=C(C/C=N/OCc1ccccc1F)c1cnc(-c2ccc(Cl)cc2)s1,1.3%
16,COc1ccc(OC)c(-c2c3cc(O)c(=O)cc-3oc3cc(O)c(O)cc23)c1,55.4% (active)
17,O=C(CN1CCSCC1)N/N=C/c1ccc(F)c(F)c1,-7.6%
18,COc1ccccc1NC(=O)Nc1ccc2[nH]c(=O)[nH]c2c1,6.1%
19,COc1ccc(NC(=O)Cn2cc(S(=O)(=O)Cc3ccccc3)c3ccccc32)c(OC)c1,16.9%
20,Cc1cccc(Nc2nc(-c3c(C)nc4ccccn34)cs2)c1,47%
21,O=[N+]([O-])c1ccc(SCc2ccco2)cc1N1CCOCC1,1.4%
22,Cc1ccc2c(c1)NC(=O)C(CC(=O)NCCCN1CCN(c3cc(C)ccc3C)CC1)O2 (centres undefined),9.9%
23,CCC(=O)OCCNc1cc(Sc2nccn2C)c2nonc2c1[N+](=O)[O-],50.8% (active)
24,CCCOc1ccc(C(=O)c2nc3c(n2O)CCCC3)cc1,-4.1%
25,CC(C)(C)c1csc(NC(=O)Nc2ccccc2)n1,7.8%

row,SMILES,inhibition
1,COc1cc(C)c(Cl)cc1S(=O)(=O)NCCCN1CCOCC1,2%
2,CCOC(=O)Cc1csc(NC(=O)NC2(C(F)(F)F)Oc3ccccc3O2)n1,21.4%
3,O=C(c1ccccc1)c1cc2ccccc2o1,-9.2%
4,COc1ccc([N+](=O)[O-])cc1NC(=O)Nc1cccc(Cl)c1,-1.5%
5,CN1CCN(c2ccc(NC(=O)c3sc4ccccc4c3Cl)cc2)CC1,10.7%
6,COc1cc(C2C(C#N)=C(N)OC3=C2C(=O)CC(C)(C)C3)c([N+](=O)[O-])cc1OC (centres undefined),49.6%
7,N#CC(C#N)=Cc1cccn1-c1ccc(S(N)(=O)=O)cc1,0%
8,CCOC(=O)C(NC(=O)Nc1ccc(O)cc1)(c1ccccc1)C(F)(F)F (centres undefined),50.4% (active)
9,COC(=O)C1=C2SC(C)C(=O)N2C(N)=C(C#N)C1c1cc(OC)c(OC)c(OC)c1 (centres undefined),24.2%
10,COCCn1c(N)c(C(=O)NCc2cccs2)c2nc3ccccc3nc21,62.5% (active)
11,CC1=CC(C)(C)Nc2ccc(OC(=O)CN3C(=O)c4ccccc4C3=O)cc21,26.2%
12,O=C(NC1CC1)C1=C[C@H](C2CC2)C[C@H](OCCCCO)O1,0.3%
13,COc1ccc(CNC(=O)c2c(N)n(CCCN3CCOCC3)c3nc4ccccc4nc23)cc1,20.1%
14,Nn1c(SCc2ccccc2)nc2c(cnn2-c2ccccc2)c1=O,4.9%
15,CN(C)c1ccc(/C(=N\O)c2ccccc2)cc1,5.9%
16,O=c1cc(N2CCCCCC2)[nH]c(=O)n1-c1ccccc1Cl,-6.5%
17,O=S(=O)(Nc1ccc(N2CCOCC2)cc1)c1ccc(Cl)s1,-4.9%
18,Cc1cc(N2C(=O)CCC2=O)ccc1NC(=O)c1cccs1,-1.9%
19,COc1ccc(O)c(C(c2c(C)[nH][nH]c2=O)c2c(C)[nH][nH]c2=O)c1,56.6% (active)
20,CCC(CC)c1nnc(NC(=O)c2ccco2)s1,8.5%
21,COc1ccc(NC(=O)N2CCN(S(C)(=O)=O)CC2)cc1OC,14%
22,Cc1cc(CNC(=O)COc2ccccc2F)c2ccccc2n1,-0.4%
23,CCOC(=O)c1c(C)oc2cc(Br)c(OC(=O)N3CCOCC3)cc12,11.1%
24,Cc1cccc(C(=O)NCCN(C)C)c1,3%
25,CCOC(=O)c1c(C)[nH]c(C)c1-c1ccccc1OC,1.6%

row,SMILES,inhibition
1,COc1cc(/C=N/NC(=O)CN2CCOCC2)ccc1OCc1ccccc1,-5.3%
2,COCCNC(=O)c1c(N)n(-c2cccc(C)c2)c2nc3ccccc3nc12,25.9%
3,N#C/C(=C/c1ccc(N2CCOCC2)o1)c1ccc(Cl)cc1,42.5%
4,Nc1ccc(C2=Nc3cccc4cccc(c34)N2)cc1,23.6%
5,O=C(NCc1cccnc1)c1ccc(COc2cccc3ccccc23)o1,53.2% (active)
6,COc1ccccc1C(=O)Nc1nc(N)n(-c2ccccc2)n1,-3.7%
7,CCCCCn1c(N)c(C#N)c2nc3ccccc3nc21,42.7%
8,COc1cc(NC(=S)Nc2ncccc2C)cc(OC)c1OC,31%
9,CCOC(=O)N1CCC(N2Cc3cccc(C(=O)Nc4ccc(F)cc4)c3C2=O)CC1,-3.9%
10,COCCN(CCOC)Cc1c(O)ccc2c3c(c(=O)oc12)CCC3,50.9% (active)
11,COc1ccc(CNCC(O)(c2ccc(Cl)cc2)c2ccc(Cl)cc2)cc1,0%
12,Cc1cc(NC(=O)C2CC2)ncc1NC(=O)C12CC3CC(CC(C3)C1)C2,5.3%
13,O=C(/C=C/c1cccs1)NC1CCS(=O)(=O)C1 (centres undefined),54.7% (active)
14,CCOc1cc(N2CCOCC2)c(OCC)cc1NC(=O)COc1ccccc1[N+](=O)[O-],23.9%
15,Cc1cc(F)ccc1NCc1cc2c(cc1[N+](=O)[O-])OCO2,37.6%
16,C=CCNC(=S)N1CCC(C(=O)c2ccc3c(c2)OCCO3)CC1,12.3%
17,CCOC(=O)/C(C#N)=C\c1cc(OC)c(OC)cc1[N+](=O)[O-],69.6% (active)
18,COc1ccc(N=c2sc3ccccc3n2C)cc1,0.4%
19,CC(=O)c1ccc(Oc2nc(-c3cccnc3)nc3ccccc23)cc1,-4.3%
20,CCCN(CCC)CCNC(=O)CCC(=O)Nc1ccc2nc(N3CCN(C)CC3)cc(C)c2c1,42.5%
21,COc1ccc2nc3ccccc3nc2c1NC(=O)c1ccc(Cl)cc1,23%
22,Cc1ccc(NC(=O)c2ccc(F)c(S(=O)(=O)N3CCOCC3)c2)cc1F,0.5%
23,COc1ccccc1NCC(=O)N/N=C(\C)c1ccc(Br)s1,11.6%
24,N#CC1=C(N)OC2=C(CN(Cc3ccccc3)C/C2=C\c2cccnc2)C1c1cccnc1 (centres undefined),11.3%
25,COc1cccc(C2=NOC(C(=O)NC3CCCCC3)C2)c1 (centres undefined),53.2% (active)

row,SMILES,inhibition
1,CCN(CC)c1ccc(N=Cc2ccc([N+](=O)[O-])o2)cc1,59.7% (active)
2,O=C(Oc1ccc(/C=N/NC(=O)c2ccccc2O)cc1)c1ccccc1,-12.7%
3,Cc1nnc(N/N=C/c2ccc(-c3ccccc3F)o2)n1N,33.4%
4,COc1ccc(-n2c(C)cc(/C=C/c3nc(O)c([N+](=O)[O-])c(=O)[nH]3)c2C)cc1,1.6%
5,O=C(NCc1ccco1)/C(=C/C=C/c1ccccc1)NC(=O)c1ccco1,6%
6,O=C(Oc1c(CN2CCOCC2)cc(Cl)c2cccnc12)c1ccccc1Cl,57.1% (active)
7,COc1ccc(-n2c(N)c(C#N)c3ccc([N+](=O)[O-])cc3c2=O)cc1,52.3% (active)
8,Cc1ccc([N+](=O)[O-])cc1NC(=O)C[n+]1ccccc1,22.2%
9,COc1ccc(N=Cc2sc(O)c3ccccc23)cc1,8.8%
10,O=C(c1cc(F)c(F)cc1Cl)N1CCN(c2ccc([N+](=O)[O-])c3ncccc23)CC1,46.1%
11,CCOC(=O)N1CCN(c2cccc(C)c2C)CC1,-11.4%
12,O=c1oc2c(CN3CCOCC3)c(O)ccc2c2c1CCC2,14.1%
13,C=CCOc1ccc(C=Nc2ccc(OC)cc2)c(O)c1,49%
14,COc1ccccc1NC(=S)NNC(=S)Nc1ccc(OC(F)F)cc1,5.4%
15,Clc1ccc(CCNc2nc3ccccc3s2)cc1,1.2%
16,COC(=O)c1ccccc1NC(=S)N1CCN(c2ccccn2)CC1,5.5%
17,CCOc1ccc(NC2=C(OC)C(=O)c3ccccc3C2=O)cc1,25.9%
18,Cc1ccc(NC(=O)CS(=O)CC(=O)NCCCN(C)c2ccccc2)cc1 (centres undefined),11.5%
19,CCCCC(CC)Cn1c2nc3ccccc3nc2c2c(=N)oc(C)nc21 (centres undefined),-4.2%
20,COc1ccc(CCNC(=O)CCC(=O)Nc2nnc(C(C)C)s2)cc1OC,3.2%
21,CC(Sc1nnc(NC2CCCCC2)s1)C(=O)Nc1ccc2c(c1)C(=O)c1ccccc1C2=O (centres undefined),-14.7%
22,CCOc1cc(N2CCOCC2)c(OCC)cc1NC(C)C(=O)N1CCC(C)CC1 (centres undefined),59.1% (active)
23,Fc1cc(F)cc(NC(=S)N2CCC(c3ccccc3)C2)c1 (centres undefined),-2.1%
24,CCOC(=O)C(Cc1c(F)cccc1Cl)c1ccno1 (centres undefined),-11.3%
